Results on 40 compounds are retold here after PubChem BioAssay (Tox21).

Inconclusive results are not listed. Entries that show only a call come without a potency. The source made the active and inactive calls. Calls come from the whole dose curve; as a rule, active = well fitted cell-killing curve with a large enough effect in the repeat runs; inconclusive = weak or mixed curves; inactive = flat fitted curve, though single readings scatter.

The assay in a line: qHTS RealTime-Glo MT Cell Viability Assay in HepG2 cells - 32 hour (AID 1224877). Note: nearly all actives have a fitted effect of over 55% in size. To be noted: RealTime-Glo luminescence; series mostly up to 76.8 µM. An excerpt:
U.S. Tox21 Program National Center for Advancing Translational Sciences [NCATS] NIH Chemical Genomics Center [NCGC] U.S. Environmental Protection Agency [EPA] National Institutes of Environmental Health Sciences [NIEHS] National Toxicology Program [NTP] U.S. Food and Drug Administration [FDA] Tox21 Assay Overview: Measure of cell viability is critical in the cell-base assay. Analysis of cell viability is necessary for the characterization of cell responses to cytotoxic drugs and environmental stress. A RealTime-Glo MT Cell Viability Assay to monitor cell viability in real time of continues cell culture during 40 hours of compound treatment was used to screen Tox21 10K library compounds in HepG2 cells. The RealTime-Glo MT Cell Viability Assay is a nonlytic, homogeneous, bioluminescent method to measure cell viability in real time using a simple, plate-based method. The assay involves adding NanoLuc luciferase and a cell-permeant prosubstrate to cells in culture. Viable cells reduce the proprietary prosubstrate to generate a substrate for NanoLuc luciferase. This substrate diffuses from cells into the surrounding culture medium, where it is rapidly used by the NanoLuc Enzyme to produce a luminescent signal. The signal correlates with the number of viable cells, making the assay well suited for cytotoxicity studies.
Tox21 Assay Protocol Summary: The mixture of HepG2 cell suspension and reagents were dispensed at 600cells/6 ul/well in 1536-well tissue culture treated black solid bottom plates using a Multidrop dispenser. After the assay plates were incubated at a 37 C/5% CO2 incubator for 5 hours, 23 nL of compounds dissolved in DMSO, positive and negative controls was transferred to the assay plate by a pintool work station. The plates were incubated at 37 C for 40 hours. The luminescence intensity were measured at 0h, 8h, 16h, 24h, 32h and 40h time points using ViewLux plate reader during compound treatment.
On to `NC(CSCC(=O)O)C(=O)O` (stereo not given), for which the Potency entry was “inactive”.
Turning to `CC1(C)CO[C@@H](CC(=O)O)CN1`, the Potency result is “inactive”.
The value for `CN1CC(=O)NC1=N` was “inactive”; that for `C=CCS(=O)(=O)O` was “inactive”; that for `C[C@@H]1CCN(C(=O)[C@H](CCCN=C(N)N)NS(=O)(=O)c2cccc3c2NC[C@H](C)C3)[C@@H](C(=O)O)C1` was “inactive”.
On to `COc1ccc2c(c1)c(CC(=O)OCC(=O)O)c(C)n2C(=O)c1ccc(Cl)cc1`, for which the Potency result is “inactive”.
Turning to `NC(=O)c1ccc(N)cc1`, the Potency entry is “inactive”.
Consider `CCSC(=O)N(CC(C)C)CC(C)C`, for which the Potency entry is “inactive”.
The value for `CC/C=C\CCOC(C)=O` was “inactive”; that for `O=C[C@H](O)[C@@H](O)[C@H](O)[C@H](O)CO` was “inactive”.
As for `CC1=CC(C)C(C=O)CC1` (stereo not given), the entry is “inactive”; as for `CC(C)(C)c1nnc(NS(=O)(=O)c2ccccc2)s1`, “inactive”; as for `COCCCOCCCOC`, “inactive”.
Take `CC(C)(O)C(=O)c1ccccc1`: the Potency result was “inactive”.
The value for `CC(C[N+](C)(C)C)OC(N)=O` (stereo not given) was “inactive”.
For `Cc1cc(O)cc2c1O[C@](C)(CCC[C@H](C)CCC[C@H](C)CCCC(C)C)CC2`, the Potency entry is “inactive”.
Take `CCOC(=O)CC(C)=O`: the Potency entry is “inactive”.
For `O=C1CCCN1C1CCCCC1`, the Potency entry is “inactive”.
As for `CN1CCC(=C2c3ccccc3CC(=O)c3sccc32)CC1`, the entry is “inactive”.
As for `CN1CCN(c2cc3c(cc2F)c(=O)c(C(=O)O)cn3-c2ccc(F)cc2)CC1`, the entry is “inactive”; as for `N#Cc1ccc(C2CCCc3cncn32)cc1` (stereo not given), “inactive”.
As for `C/C=C(\C)C#N`, the entry is “inactive”; as for `Cc1ccc(=O)n(-c2ccccc2)c1`, “inactive”.
As for `CCn1ccnc1CC1COc2ccccc2O1` (stereo not given), the Potency entry was “inactive”.
On to `Nc1ccccc1S(=O)(=O)O`, for which the Potency entry was “inactive”.
For `CC(C)(CC(=O)O)C(=O)O`, the Potency entry was “inactive”.
The value for `CCN(CC)CCNC(=O)c1cc(S(C)(=O)=O)ccc1OC` was “inactive”.
`CC(=O)OCC(=O)[C@@]1(O)CC[C@H]2[C@@H]3CCC4=CC(=O)CC[C@]4(C)[C@H]3C(=O)C[C@@]21C`: the Potency entry was “inactive”.
As for `COC(=O)c1ccc(C)cc1C1=NC(C)(C(C)C)C(=O)N1` (stereo not given), the entry is “inactive”; as for `CC(C(=O)O)c1ccc(CC2CCCC2=O)cc1` (stereo not given), “inactive”.
Regarding `O=S(O)CO`, the Potency entry is “inactive”.
As for `CC(NC(CCc1ccccc1)C(=O)O)C(=O)N1C(=O)N(C)CC1C(=O)O` (stereo not given), the entry is “inactive”; as for `Cc1ccc(C#N)cc1`, “inactive”.
In the case of `C1OCOCO1`, the Potency result was “inactive”.
As for `O=C(O)CNC(=O)c1ccc([N+](=O)[O-])cc1`, the entry is “inactive”; as for `N=C(N)c1ccc(OCCCOc2ccc(C(=N)N)cc2)cc1`, “inactive”.
`O=c1cc(CO)occ1O`: the Potency entry was “inactive”.
`O=C(O)CCCc1ccccc1`: the Potency result was “inactive”.
As for `OCCCC1CCCCC1`, the entry is “inactive”.
As for `CCN(CC)CCOCCOC(=O)C1(c2ccccc2)CCCC1`, the entry is “inactive”.
